Source: PubChem BioAssay (EPA / NIEHS)
Records with an inconclusive call do not appear. Active and inactive are the calls of the source. The calls were made as follows, unless noted: active = hit-call score of the fitted dose curve at least 0.9, where 1 is the maximum; inactive = score below 0.9.

What was measured:
[1] = target: Estrogen receptor (Homo sapiens) (UniProt P03372); assay: CCTE_Deisenroth_AIME_96WELL_LUC_Active: CCTE's 96-well Estrogen Receptor Transactivation Assay with AIME metabolic competence (ERTA luciferase; metabolism positive), Deisenroth Lab (AID 2284023; active = hit-call score of the fitted dose curve at least 0.9, where 1 is the maximum)
Method in brief: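 Metabolism-positive mode: induced rat hepatic S9 in alginate microspheres conditions test solutions (0.002 - 200 uM, 10 points) for 2 hours. VM7Luc4E2 ER luciferase reporter cells then exposed 24 h; positive-direction fit against 17beta-estradiol, n=4 typical.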

[2] = target: Estrogen receptor (Homo sapiens) (UniProt P03372); assay: CCTE_Deisenroth_AIME_96WELL_LUC_Inactive: CCTE's 96-well Estrogen Receptor Transactivation Assay without AIME metabolic competence (ERTA luciferase; metabolism negative), Deisenroth Lab (AID 2284025; active = hit-call score of the fitted dose curve at least 0.9, where 1 is the maximum)
Method in brief: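 Metabolism-negative arm: chemicals (0.002–200 uM, 10 points) incubated 2 h with alginate-water microspheres, then medium moved onto VM7Luc4E2 cells for 24 h luciferase read-out. Positive direction vs 17beta-estradiol; n≥4 experiments.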

[3] = CCTE_Deisenroth_AIME_96WELL_CTox_Active: Cytotoxicity Assessment (CTOX) in CCTE's 96-well Estrogen Receptor Transactivation Assay with AIME metabolic competence (metabolism positive), Deisenroth Lab (AID 2284028; active = hit-call score of the fitted dose curve at least 0.9, where 1 is the maximum)
Method in brief: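 Cytotoxicity in VM7Luc4E2 breast cells after 24 h exposure to medium from a 2 h metabolic pre-incubation with induced rat hepatic S9 in alginate microspheres; fluorescent live-cell protease readout, 10-point series 0.002–200 uM, n=4.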

[4] = CCTE_Deisenroth_AIME_96WELL_CTox_Inactive: Cytotoxicity Assessment (CTOX) in CCTE's 96-well Estrogen Receptor Transactivation Assay without AIME metabolic competence (metabolism negative), Deisenroth Lab (AID 2284029; active = hit-call score of the fitted dose curve at least 0.9, where 1 is the maximum)
Method in brief: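 Metabolism-negative mode: alginate-water lids without rat S9, 2 h pre-incubation of 10-point series (0.002 - 200 uM). Conditioned medium on VM7Luc4E2 cells 24 h; loss of fluorescent live-cell protease signal marks cytotoxicity.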

[5] = target: Estrogen receptor (Homo sapiens) (UniProt P03372); assay: CCTE_Deisenroth_AIME_384WELL_LUC_Active: CCTE's 384-well Estrogen Receptor Transactivation Assay with AIME metabolic competence (ERTA luciferase; metabolism positive), Deisenroth Lab (AID 2284030; active = hit-call score of the fitted dose curve at least 0.9, where 1 is the maximum)
Method in brief: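 AIME metabolism-positive mode: chemicals 0.002 - 200 uM, 2 h with alginate-bound PB/BNF-induced rat S9 → medium to VM7Luc4E2 ERTA, 24 h → luciferase. Positive fit vs 17beta-estradiol; n=4 typical.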

[6] = target: Estrogen receptor (Homo sapiens) (UniProt P03372); assay: CCTE_Deisenroth_AIME_384WELL_LUC_Inactive: CCTE's 384-well Estrogen Receptor Transactivation Assay without AIME metabolic competence (ERTA luciferase; metabolism negative), Deisenroth Lab (AID 2284038; active = hit-call score of the fitted dose curve at least 0.9, where 1 is the maximum;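 also: hits raise estrogen receptor luciferase signal so potencies reflect agonists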)
Method in brief: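 VM7Luc4E2 ER transactivation, luciferase bioluminescence after 24 h, using medium pre-incubated 2 h with S9-free alginate microspheres. Concentrations 0.002–200 uM; gain of signal fitted relative to 17beta-estradiol.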

[7] = CCTE_Deisenroth_AIME_384WELL_CTox_Inactive: Cytotoxicity Assessment (CTOX) in CCTE's 384-well Estrogen Receptor Transactivation Assay without AIME metabolic competence (metabolism negative), Deisenroth Lab (AID 2284039; active = hit-call score of the fitted dose curve at least 0.9, where 1 is the maximum;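 also: cell viability via live-cell protease substrate cleaved to fluorescent probe; cells exposed 24 h to medium preincubated 2 h with alginate-water beads without S9; loss of fluorescence signal means loss of viability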)
Method in brief: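 VM7Luc4E2 human breast cells received conditioned medium from a 2 h incubation of chemical with alginate-water microspheres (no S9), then were exposed 24 h. Viability was read as protease-substrate cleavage to a fluorescent probe; loss of signal was fitted bidirectionally over 0.002–200 uM.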

[8] = target: Estrogen receptor (Homo sapiens) (UniProt P03372); assay: CCTE_Deisenroth_AIME_384WELL_LUC_Shift: CCTE's 384-well Estrogen Receptor Transactivation Assay with AIME metabolic competence data shift (ERTA luciferase; difference in metabolism positive and negative), Deisenroth Lab (AID 2284041);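 also: shift is response with S9 minus without S9 so positive means metabolism raised ER signal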
Method in brief: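 Chemicals (0.002–200 uM, 10 points) pre-incubated 2 h with alginate-encapsulated induced male Sprague Dawley rat liver S9 or S9-free, then medium applied 24 h to VM7Luc4E2 cells; luciferase. Endpoint is per-concentration difference, S9-positive minus negative.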

[9] = CCTE_Shafer_MEA_acute_per_network_burst_spike_number_std: CCTE's Neural Acute Assay for Standard Deviation of Number of Spikes in a Network Burst, Shafer Lab (AID 2284020);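 also: fitted for decrease in spike-number SD versus DMSO so actives lower it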
Method in brief: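 Rat cortical cultures, DIV 13/15, 37 C; 20-min stabilisation, 40-min baseline, compound 0.03-40 uM, 40-min re-record. Spikes detected at 8x rms noise (300-5000 Hz band-pass). Readout: % change from baseline in per-burst spike-number SD.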

[10] = CCTE_Shafer_MEA_acute_per_network_burst_electrodes_number_mean: CCTE's Neural Acute Assay for Mean Number of Electrodes in a Network Burst, Shafer Lab (AID 2284021);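 also: curves fitted for decreases only so hits reduce electrodes per burst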
Method in brief: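 Primary rat cortical networks, mwMEA, 37 C. 20 min stabilization, 40 min baseline, compound 0.03-40 uM, 40 min re-record. Wells need >=10 active electrodes; percent change per well, negative fitting direction.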

[11] = CCTE_Shafer_MEA_acute_network_burst_percentage: CCTE's Neural Acute Assay for Percentage of Network Bursts, Shafer Lab (AID 2284022);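 also: curves fitted for loss so actives lower network burst percentage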
Method in brief: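 Readout is the fraction of spikes falling in network bursts, expressed as per-well percent change from a 40-min pre-exposure baseline. Primary rat cortical neurons on MEA were exposed to 0.03-40 uM compound on DIV 13 or 15 and recorded for 40 min at 37 C.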

[12] = CCTE_Shafer_MEA_acute_cross_correlation_area: CCTE's Neural Acute Assay for Area of Cross Correlation, Shafer Lab (AID 2284024);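 also: rat primary cortical neuron networks on 48-well MEA at DIV 13 or 15 with 40 min exposure; area under pooled inter-electrode spike cross-correlation near zero lag as percent change from own baseline; curves fitted for loss of cross-correlation area so actives lower synchrony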
Method in brief: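 Plates equilibrated 20 min at 37 C, then 40 min baseline was recorded, compound was added (0.03-40 uM), and a further 40 min was recorded. Wells needed ≥10 active electrodes (≥5 spikes/min) on exposure day.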

[13] = CCTE_Shafer_MEA_acute_cross_correlation_HWHM: CCTE's Neural Acute Assay for Cross Correlation at Half Width at Half Maximum, Shafer Lab (AID 2284026);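 also: percent change per well from pre-dose baseline in spike cross-correlogram half width; hits are a decrease in cross-correlogram half width relative to DMSO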
Method in brief: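 Rat cortical neuron cultures on microelectrode arrays were equilibrated 20 min at 37 C, recorded 40 min at baseline, then 40 min after compound addition (0.03-40 uM, ≥3 wells). Spikes were detected at 8x rms noise after 300-5000 Hz band-pass filtering.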

[14] = CCTE_Shafer_MEA_acute_synchrony_index: CCTE's Neural Acute Assay for Synchrony, Shafer Lab (AID 2284027);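 also: network synchrony index of spontaneous spiking in primary rat cortical neurons on MEAs; fitted for loss of signal so actives lower synchrony relative to DMSO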
Method in brief: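 Plates equilibrated 20 min at 37 C, baseline recorded 40 min, compound (0.03-40 uM) added, then 40 min more recorded. Cells: primary rat cortical neurons, DIV 13 or 15. Per-well synchrony index change analysed in negative direction against DMSO.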

Measured: AC50

Sequence of Estrogen receptor (Homo sapiens) (P03372 whole entry, looked up): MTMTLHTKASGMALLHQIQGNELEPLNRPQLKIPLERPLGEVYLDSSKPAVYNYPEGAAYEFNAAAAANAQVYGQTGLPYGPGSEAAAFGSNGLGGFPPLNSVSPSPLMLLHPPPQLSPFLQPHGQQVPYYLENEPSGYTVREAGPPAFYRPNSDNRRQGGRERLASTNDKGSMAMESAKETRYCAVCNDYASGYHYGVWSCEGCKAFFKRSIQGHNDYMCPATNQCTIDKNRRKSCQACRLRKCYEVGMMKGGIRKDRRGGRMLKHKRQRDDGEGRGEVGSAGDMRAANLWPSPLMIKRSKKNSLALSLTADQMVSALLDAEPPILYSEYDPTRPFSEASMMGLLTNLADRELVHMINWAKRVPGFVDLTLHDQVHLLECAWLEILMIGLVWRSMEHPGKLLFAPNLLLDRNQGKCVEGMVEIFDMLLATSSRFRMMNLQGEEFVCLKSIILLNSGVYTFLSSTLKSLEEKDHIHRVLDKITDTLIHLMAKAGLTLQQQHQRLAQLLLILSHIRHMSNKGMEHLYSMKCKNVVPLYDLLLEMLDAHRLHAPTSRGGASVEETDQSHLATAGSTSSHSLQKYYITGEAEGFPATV

CC(C)(C)c1ccc(OC(=O)c2ccccc2O)cc1
active: [1] 17.8 µM | [2] 23.7 µM
inactive: [3] | [4]

CCCCCCCCCCOS(=O)(=O)O
active: [7] 19.8 µM
inactive: [5] | [6] | [8]

CCOC(=O)c1ccccc1C(=C1C=C(Br)C(=O)C(Br)=C1)c1cc(Br)c(O)c(Br)c1
inactive: [9] | [10] | [11] | [12] | [14]
active: [13] 11.8 µM

CCCCC(CC)CCC(CC(C)C)OS(=O)(=O)O (stereo not given)
inactive: [5] | [6] | [7] | [8]

O=c1cc(-c2ccccc2)oc2ccccc12
inactive: [6] | [7] | [8]
active: [5] 45.6 µM

COc1ccc(-c2coc3cc(O)ccc3c2=O)cc1
active: [1] 6.69 µM | [2] 5.41 µM
inactive: [3]

O=C(C=Cc1ccccc1)OCc1ccccc1
active: [6] 26.3 µM | [8] 22.9 µM
inactive: [5] | [7]

CO[Si](OC)(OC)c1ccccc1
inactive: [9] | [10] | [11] | [12] | [13] | [14] | [5] | [6] | [8]

CC1=NN(c2cc(S(=O)(=O)O)ccc2Cl)C(=O)C1N=Nc1ccccc1 (stereo not given)
inactive: [5] | [6] | [7] | [8]

C=C[Si](OC(C)=O)(OC(C)=O)OC(C)=O
inactive: [9] | [10] | [11] | [12] | [13] | [14]

O=C1CCCN1CCO
inactive: [9] | [10] | [11] | [12] | [13] | [14]

CCO[Si](C)(OCC)OCC
inactive: [9] | [10] | [11] | [12] | [13] | [14]
